The nature of experiment [1]: ATG_M_06_CIS: Attagene CIS-FACTORIAL HepG2 Assay for M06 Transcription Factor (Internal Marker) (AID 2282950). The settings on record: HepG2 Attagene CIS-FACTORIAL M06 internal marker reporter; actives raise or lower the signal. The method, boiled down:
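Serves as a background control readout. Transfected HepG2 exposed to compounds for 24 h, then reporter transcripts quantified by fluorescent RT-PCR and capillary electrophoresis. Both directions fitted against DMSO baseline.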

The target of experiment [2] is Hypoxia-inducible factor 1-alpha (Homo sapiens) (UniProt Q16665). The experiment is described as follows: ATG_HIF1a_CIS: Attagene CIS-FACTORIAL HepG2 Assay for human Hypoxia Inducible Factor 1 (HIF1A) (AID 2282951). As to conditions: HepG2 Attagene cis-factorial HIF1a reporter transcription; actives raise or lower the signal. In a few lines: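 Dosed 24 h, transfected HepG2 cells yielded total RNA whose reporter transcripts were RT-PCR-amplified and sized by capillary electrophoresis using fluorescent labelling; DMSO defined baseline, with gain and loss of signal both fitted.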

Experiment [3] concerns the target Heat shock factor protein 1 (Homo sapiens) (UniProt Q00613). The experiment is described as follows: ATG_HSE_CIS: Attagene CIS-FACTORIAL HepG2 Assay for human Heat Shock Transcription Factor 1 (HSE) (AID 2282953). As to conditions: HepG2 HSE cis-reporter, Attagene RNA transcription; actives raise or lower the signal. The method, boiled down:
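Endogenous transcription factor activity in transiently transfected HepG2, read as reporter mRNA by RT-PCR with fluorescent capillary electrophoresis after 24 h. Gain or loss of signal fitted versus DMSO baseline.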

A short description of experiment [4]: ATG_MRE_CIS: Attagene CIS-FACTORIAL HepG2 Assay for human Metal Responsive Element (MRE) (AID 2282954). As to conditions: HepG2 MRE cis-reporter transcription, Attagene multiplex; actives raise or lower the signal. The method, boiled down:
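Readout: capillary electrophoresis of 6-FAM-labelled, HpaI-digested RT-PCR reporter products. System: HepG2 cells carrying transient multiplexed cis reporters, dosed 24 h. Analysis: bidirectional fit, DMSO baseline.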

The target in experiment [5] is Paired box protein Pax-6 (Homo sapiens) (UniProt P26367). The experiment is described as follows: ATG_Pax6_CIS: Attagene CIS-FACTORIAL HepG2 Assay for human Paired Box 6 (PAX6) (AID 2282956). The settings on record: HepG2 CIS-FACTORIAL PAX6 reporter transcription, RNA readout; actives raise or lower the signal. The method, boiled down:
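Read-out is reporter transcript level, measured by RT-PCR with fluorescent primer extension and capillary electrophoresis after 24 h dosing of transfected HepG2 cells. Activity in either direction fitted relative to DMSO control.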

Experiment [6] can be described thus: ATG_PPRE_CIS: Attagene CIS-FACTORIAL HepG2 Assay for human Peroxisome Proliferator-activated Response Element (PPRE) (AID 2282958). The settings on record: HepG2 PPRE cis-element reporter, Attagene transcription factor profiling; actives raise or lower the signal. The method, boiled down:
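Measured endpoint: PPRE-controlled reporter mRNA, detected by RT-PCR and capillary electrophoresis fluorescence, from transiently transfected HepG2 cells 24 h after dosing. Curves fitted in both directions using DMSO baseline.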

The nature of experiment [7]: ATG_RORE_CIS: Attagene CIS-FACTORIAL HepG2 Assay for human RAR-related Orphan Receptor Element (RORE) (AID 2282959). The settings on record: HepG2 Attagene cis-factorial RORE reporter, mRNA; actives raise or lower the signal. In a few lines:
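Transiently transfected HepG2 reporter cells were treated 24 h. Reporter transcripts were detected by RT-PCR and capillary electrophoresis, with bidirectional fitting against DMSO.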

The nature of experiment [8]: ATG_PBREM_CIS: Attagene CIS-FACTORIAL HepG2 Assay for human Phenobarbital-responsive Enhancer Module (PBREM) (AID 2282955). As to conditions: HepG2 PBREM cis-reporter, Attagene multiplexed transcription; actives raise or lower the signal. In a few lines:
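Transfected liver-derived HepG2 cells exposed 24 h; PBREM reporter transcript quantified via RT-PCR and capillary electrophoresis, with activity in either direction referenced to DMSO.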

A short description of experiment [9]: ATG_PXRE_CIS: Attagene CIS-FACTORIAL HepG2 Assay for human Pregnane X Receptor Element (PXRE) (AID 2282957). The settings on record: HepG2 Attagene CIS-FACTORIAL PXRE reporter, mRNA; actives raise or lower the signal. The method, boiled down:
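Fluorescent capillary electrophoresis of amplified reporter cDNA gave the signal, collected 24 h after dosing HepG2 cells that held transfected cis-element reporter constructs.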

The target of experiment [10] is Hepatocyte nuclear factor 6 (Homo sapiens) (UniProt Q9UBC0). Kind of experiment: ATG_HNF6_CIS: Attagene CIS-FACTORIAL HepG2 Assay for human Hepatocyte Nuclear Factor 6 (HNF6) (AID 2282952). As to conditions: HepG2 Attagene cis-factorial HNF6 reporter transcription; actives raise or lower the signal. The method, boiled down:
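Activity values derive from bidirectional fitting against DMSO of reporter mRNA levels, measured by capillary electrophoresis of labelled RT-PCR products from HepG2 cells exposed 24 h.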

Where “and” joins values, the source holds several entries; their conditions need not be identical. Identical values can stand only once. More than one record can exist for a structure, and the calls need not agree. Calls of active or inactive are those of the source. Rule for the calls: active = hit-call score of the fitted dose curve at least 0.9, where 1 is the maximum; inactive = score below 0.9.

Hepatocyte nuclear factor 6 (Homo sapiens), sequence (Q9UBC0 whole entry, looked up): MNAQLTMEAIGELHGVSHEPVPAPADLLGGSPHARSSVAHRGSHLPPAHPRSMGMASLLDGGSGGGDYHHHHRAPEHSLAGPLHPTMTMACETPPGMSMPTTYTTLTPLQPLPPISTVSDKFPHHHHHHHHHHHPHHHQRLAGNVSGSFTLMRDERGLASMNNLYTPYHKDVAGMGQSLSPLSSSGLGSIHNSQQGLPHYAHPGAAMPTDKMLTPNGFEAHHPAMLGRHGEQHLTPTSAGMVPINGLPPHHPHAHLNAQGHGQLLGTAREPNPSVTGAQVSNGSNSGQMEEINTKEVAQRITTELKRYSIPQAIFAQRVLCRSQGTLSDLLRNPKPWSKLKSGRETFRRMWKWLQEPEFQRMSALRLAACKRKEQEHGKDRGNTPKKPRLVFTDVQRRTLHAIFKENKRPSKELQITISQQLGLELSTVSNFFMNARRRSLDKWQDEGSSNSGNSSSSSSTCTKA
Paired box protein Pax-6 (Homo sapiens), sequence (P26367 whole entry, looked up): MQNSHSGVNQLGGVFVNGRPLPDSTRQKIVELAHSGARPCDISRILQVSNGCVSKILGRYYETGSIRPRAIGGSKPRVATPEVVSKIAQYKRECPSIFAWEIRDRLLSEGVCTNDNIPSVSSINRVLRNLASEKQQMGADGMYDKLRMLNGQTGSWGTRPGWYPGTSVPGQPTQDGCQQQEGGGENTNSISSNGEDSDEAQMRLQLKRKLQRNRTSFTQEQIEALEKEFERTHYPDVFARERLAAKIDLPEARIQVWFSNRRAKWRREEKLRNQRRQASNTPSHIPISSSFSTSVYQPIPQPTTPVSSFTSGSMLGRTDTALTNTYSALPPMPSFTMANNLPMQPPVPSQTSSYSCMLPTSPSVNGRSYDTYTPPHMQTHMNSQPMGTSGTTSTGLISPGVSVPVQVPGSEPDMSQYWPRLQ
Hypoxia-inducible factor 1-alpha (Homo sapiens), sequence (Q16665 whole entry, looked up): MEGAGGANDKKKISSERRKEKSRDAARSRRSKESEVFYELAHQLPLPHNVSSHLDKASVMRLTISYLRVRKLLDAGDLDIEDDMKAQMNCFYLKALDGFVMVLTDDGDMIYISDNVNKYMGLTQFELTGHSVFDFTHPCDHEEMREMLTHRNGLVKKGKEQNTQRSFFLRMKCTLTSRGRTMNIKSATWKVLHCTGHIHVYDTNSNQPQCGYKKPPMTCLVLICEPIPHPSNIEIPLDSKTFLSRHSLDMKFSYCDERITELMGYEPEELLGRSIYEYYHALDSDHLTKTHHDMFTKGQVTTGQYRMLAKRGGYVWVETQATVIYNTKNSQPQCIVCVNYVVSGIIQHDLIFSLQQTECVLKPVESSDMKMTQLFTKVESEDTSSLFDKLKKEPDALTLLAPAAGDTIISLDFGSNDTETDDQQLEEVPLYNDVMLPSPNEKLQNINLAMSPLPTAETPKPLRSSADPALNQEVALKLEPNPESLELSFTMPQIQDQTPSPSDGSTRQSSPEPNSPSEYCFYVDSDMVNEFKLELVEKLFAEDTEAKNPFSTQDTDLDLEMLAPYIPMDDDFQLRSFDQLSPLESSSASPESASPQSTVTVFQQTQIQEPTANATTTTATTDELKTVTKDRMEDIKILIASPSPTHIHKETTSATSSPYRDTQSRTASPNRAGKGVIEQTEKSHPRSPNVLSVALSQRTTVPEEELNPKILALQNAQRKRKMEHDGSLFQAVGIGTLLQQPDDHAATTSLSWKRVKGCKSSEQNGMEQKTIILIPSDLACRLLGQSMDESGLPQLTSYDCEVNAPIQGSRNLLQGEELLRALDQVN
Heat shock factor protein 1 (Homo sapiens), sequence (Q00613 whole entry, looked up): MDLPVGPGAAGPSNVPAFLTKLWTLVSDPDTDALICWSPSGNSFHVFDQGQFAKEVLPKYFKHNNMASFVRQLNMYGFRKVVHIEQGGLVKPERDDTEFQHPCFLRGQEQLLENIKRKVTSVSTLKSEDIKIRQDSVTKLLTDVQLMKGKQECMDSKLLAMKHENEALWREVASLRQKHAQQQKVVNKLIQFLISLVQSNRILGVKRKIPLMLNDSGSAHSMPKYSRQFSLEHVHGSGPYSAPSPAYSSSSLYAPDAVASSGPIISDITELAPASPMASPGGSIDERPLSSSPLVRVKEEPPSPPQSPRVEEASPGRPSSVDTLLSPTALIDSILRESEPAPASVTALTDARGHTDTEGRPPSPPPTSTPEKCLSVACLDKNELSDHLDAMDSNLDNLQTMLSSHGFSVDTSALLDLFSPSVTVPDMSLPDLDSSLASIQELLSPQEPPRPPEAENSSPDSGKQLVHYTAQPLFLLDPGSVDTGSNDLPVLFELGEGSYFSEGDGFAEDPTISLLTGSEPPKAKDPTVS

For the compound `C=CC(=O)N(C)C`, the compound was called inactive in experiment [1], in experiment [2], in experiment [3], in experiment [4], in experiment [5] and in experiment [6]. In addition, the call in experiment [7] was inactive.

The AC50 is the concentration at which the activity in the assay is half-maximal. Turning to `O=C(Nc1ccc2[nH]ccc2c1)c1cc2cc(F)ccc2n1Cc1cccc(F)c1`, the compound was classed as inactive in experiment [1], in experiment [2], in [6] and in experiment [7]. The AC50 is 11 µM (active) in experiment [4], 17.3 µM (active) in [8], 13.9 µM (active) in [5] and 2.75 µM (active) in experiment [9].

`C=C(C)C(=O)[O][Sn]([CH2]CCC)([CH2]CCC)[CH2]CCC`: the compound was called inactive in [1], in experiment [2], in experiment [8], in [9] and in experiment [7]. Moreover, the AC50 is 0.412 µM (active) in experiment [4], 0.514 µM (active) in experiment [5] and 0.0903 µM (active) in [6].

Turning to `Nc1cccc2ccccc12`, the call in [1], in experiment [3], in experiment [4], in experiment [8], in experiment [5] and in experiment [6] was inactive. Further, the call in [7] was inactive. Further, the AC50 in experiment [2] was 165 µM (active).

Consider `CN(C)P(=O)(N(C)C)N(C)C`, for which the compound was classed as inactive in [1], in experiment [2], in [3], in experiment [4], in experiment [5] and in [9]. Besides, in [7], the call was inactive.

As to `O=[N+]([O-])c1ccc(O)c([N+](=O)[O-])c1`, the compound was called inactive in experiment [1], in [2], in [3], in [8], in experiment [5] and in experiment [9]. Further, the call in experiment [7] was inactive.

Regarding `Clc1ccc(COC(Cn2ccnc2)c2ccc(Cl)cc2Cl)cc1` (stereo not given), the result in experiment [1], in experiment [10], in experiment [4], in experiment [8] and in experiment [5] was inactive.

For `COC(=O)c1sccc1S(=O)(=O)NC(=O)Nc1nc(C)nc(OC)n1`, the result in experiment [1], in [2], in experiment [3], in [8], in experiment [5] and in [9] was inactive. In experiment [6], the outcome was inactive.

In the case of `CCNc1nc(NC(C)(C)C)nc(SC)n1`, the compound was called inactive in [1], in experiment [2], in experiment [3], in [5] and in experiment [7]. Besides, the AC50 is 118 µM (active) in experiment [4], 1.67 µM (active) in experiment [9] and 144 µM (active) in experiment [6].

For `Oc1cccc2cccnc12`, the compound was called inactive in experiment [1], in experiment [10], in experiment [3], in experiment [4], in [8] and in [5]. Also, the result in experiment [6] and in experiment [7] was inactive. Besides, the AC50 was 148 µM (active) in experiment [4]; 27.5 µM (active) and 95.5 µM (active) in experiment [9].

`CCOP(=S)(OCC)SCSP(=S)(OCC)OCC`: the result in [1], in experiment [2], in [3], in [4], in experiment [5] and in [6] was inactive. Besides, the outcome in experiment [7] was inactive. Moreover, the AC50 in experiment [8] was 1.06 µM (active).

Turning to `COc1cc(OC)nc(NC(=O)NS(=O)(=O)c2ncccc2C(=O)N(C)C)n1`, the result in [1], in experiment [2], in [3], in experiment [4], in [8] and in experiment [5] was inactive. Also, the compound was called inactive in [7].

Take `Cc1cc(=O)[nH]o1`: the result in experiment [1], in experiment [2], in [4], in experiment [5] and in experiment [7] was inactive.

As to `COc1cc2c(cc1OC)[C@@]13CCN4CC5=CCO[C@H]6CC(=O)N2[C@H]1[C@H]6[C@H]5C[C@H]43`, the compound was called inactive in experiment [1], in [3], in experiment [4], in experiment [8], in experiment [5] and in [7]. Also, the AC50 is 30.3 µM (active) in [2] and 36.6 µM (active) in [9].

For `N#CCc1ccc(Cl)cc1`, the compound was called inactive in experiment [1], in experiment [2], in experiment [3], in [5] and in experiment [7]. Besides, the AC50 in [9] was 48.5 µM (active).

Take `COc1cccc(C=O)c1`: the result in experiment [1], in experiment [2], in [3], in experiment [8], in experiment [5] and in experiment [9] was inactive. Also, the call in [6] and in [7] was inactive.

On to `CCC(=O)c1ccccc1`, for which the result in experiment [1], in [2], in experiment [3], in experiment [8], in experiment [5] and in experiment [9] was inactive. For the same compound, the compound was called inactive in experiment [6] and in experiment [7].

For the origin of these results see PubChem BioAssay (EPA / NIEHS).
